This passage reports inhibition results from PubChem BioAssay AID488896 (Broad Institute, 2010).

What is called inhibition is the change of the read-out against control, counted positive when it falls.

SMILES strings stand for the structures. Out of some 320,000 compounds screened, about 3,100 (0.97%) were called active. For the sample, actives were picked, then their nearest neighbours and some compounds at random. A number with no mark means an inactive call.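 The calls were made as follows: active = mean replicate inhibition of at least 70% and a set share of replicates each scoring 70 or more; inconclusive = meets just one of the two criteria; inactive = fails both criteria.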

Scavenger receptor class B member 1 (Mus musculus), sequence (Q61009 whole entry, looked up): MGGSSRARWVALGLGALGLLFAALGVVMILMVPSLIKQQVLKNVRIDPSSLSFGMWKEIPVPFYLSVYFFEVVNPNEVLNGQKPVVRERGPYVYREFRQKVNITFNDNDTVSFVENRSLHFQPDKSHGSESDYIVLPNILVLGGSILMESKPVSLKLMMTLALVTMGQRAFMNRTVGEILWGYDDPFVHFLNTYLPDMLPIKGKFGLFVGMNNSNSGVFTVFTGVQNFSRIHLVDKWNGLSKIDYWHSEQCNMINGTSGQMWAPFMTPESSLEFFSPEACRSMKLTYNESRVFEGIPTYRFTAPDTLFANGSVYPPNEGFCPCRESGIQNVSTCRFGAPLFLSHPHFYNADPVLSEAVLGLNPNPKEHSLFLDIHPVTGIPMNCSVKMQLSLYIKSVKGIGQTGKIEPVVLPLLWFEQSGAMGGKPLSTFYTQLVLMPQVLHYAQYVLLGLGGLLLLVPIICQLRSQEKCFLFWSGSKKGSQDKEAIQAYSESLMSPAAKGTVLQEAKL

The test has as its target Scavenger receptor class B member 1 (Mus musculus) (UniProt Q61009). Put plainly: inhibitors of SR-BI mediated HDL lipid uptake, primary screen, ldlA[mSR-BI] cells, fluorescence, single point (AID 488896).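 Also: 0% = median of neutral control wells and 100% = median of positive control wells.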 The note with it: ldlA[mSR-BI] CHO cells, DiI-HDL uptake fluorescence, 3 h; at 12.5 µM; active compounds read high.
`O=C(N/N=C/c1ccccc1O)/C(=C/c1ccccc1)CCO`: the inhibition was 24.8%.

As to `Oc1[nH]c2ccccc2c1N=Nc1c(F)c(F)c(F)c(F)c1F`, the inhibition was 15.7%. On to `O=[N+]([O-])c1cc2ccccc2nc1-c1ccccc1`, for which the inhibition was -10.5%.

With `CC(=O)c1ccc(NC(=O)C(C)OC(=O)c2ccc(NS(=O)(=O)c3ccc4[nH]c(=O)[nH]c4c3)cc2)cc1` (stereo not drawn), the inhibition was 18.7%. Under `COc1ccc(NC(=O)c2cc3nc(-c4ccccc4)cc(C)n3n2)cc1OC` stands -10.7%. Turning to `Cc1ccccc1OCC(=O)Nc1ccc(S(=O)(=O)N2CCOCC2)cc1`, the inhibition is -12.4%.

Regarding `Cc1cc(NC(=O)c2cc3ccccc3o2)no1`, the inhibition was -18.7%. For `COc1ccc(OC)c(Cc2cnc3nc(N)nc(N)c3c2C)c1`, the inhibition is 25.9%. For the compound `Cc1ccccc1N1CCN(C(=O)c2cccnc2)CC1`, the inhibition was -2.45%.

In the case of `COC(=O)c1nc2n(n1)C(c1ccc([N+](=O)[O-])cc1)C(C(=O)Nc1ccc(Cl)cc1)=C(C)N2` (stereo not drawn), the inhibition is -8.37%. Under `COC(=O)c1c(NC(C)=O)sc(C(=O)Nc2ccccc2OC)c1C` stands 71.5% (active); under `CCOc1ccccc1NC(=O)Nc1cc(OC)ccc1OC`, 76.1% (active).

For the compound `CCOc1cc(NC(=O)c2ccco2)c(OCC)cc1NC(=O)COc1ccccc1`, the inhibition is 80.9% (active). Under `CCC1([N+](=O)[O-])COC(c2ccc(C(C)C)cc2)OC1` (stereo not drawn) stands -13.9%. Under `O=C(Nc1ccc(F)cc1)N1CCN(c2ccc(F)cc2)CC1` stands -29.4%; under `COc1cccc(C=CC(=O)C=CC=Cc2ccccc2)c1`, -11.1%; under `COc1ccc(C)cc1Nc1nc(-c2c(C)[nH]c3ccccc23)cs1`, 77.1% (active). Next, `Nc1cc(=O)n(Cc2ccccc2)c(=O)n1Cc1ccccc1`: 0.22%; `CC(C)Cc1nnc(N)s1`: -10.1%; `Cc1ccc(C)c(NS(=O)(=O)c2ccc(OCC(=O)NCc3cccnc3)cc2)c1`: -23.5%. Regarding `O=C(N/N=C/c1ccoc1)c1ccc(Cl)cc1Cl`, the inhibition is -28.2%. With `COc1ccc(C)cc1Nc1nc(C)nc2c1oc1ccccc12`, the inhibition was -8.2%.

In the case of `Cc1cc(NC(=O)C(C)SCC(=O)Nc2cccc(S(=O)(=O)N3CCCCCC3)c2)no1` (stereo not drawn), the inhibition was 41.5%. Under `COc1cccc2oc(CCc3ccccc3)cc(=O)c12` stands -4.54%; under `CCC(=O)Nc1nc(C)c(C(=O)Nc2cccc(Cl)c2)s1`, 49.6%. Under `O=C(CNC(=O)c1cc(S(=O)(=O)N2CCOCC2)ccc1N1CCCC1)Nc1ccc(F)c(F)c1` stands 12.1%; under `CC(=O)Nc1ccc(C(=O)Nc2cc(S(=O)(=O)N3CCOCC3)ccc2N2CCOCC2)cc1`, -8.12%; under `N#Cc1c(NC(=O)c2ccc(N3CCOCC3)c([N+](=O)[O-])c2)sc2c1CCCC2`, 83.7% (active). Under `C=CC(=O)Nc1ccc(Nc2ccnc(Nc3ccc(N4CCN(C)CC4)cc3)n2)cc1` stands 5.16%; under `Cc1cccc(NC(=O)c2sc(-c3ccccc3)nc2-c2ccc([N+](=O)[O-])cc2)c1`, 77.7% (active). For `CCC(=O)N1CCc2cc(Br)c(S(=O)(=O)NCCN3CCCCC3CC)cc21` (stereo not drawn), the inhibition was 11.6%.

As to `Cc1cccc(C)c1OC(=O)CSc1nnc(-c2ccccc2)o1`, the inhibition is -9.02%. Next, `CN(C)c1ccc(Nc2c3c4c(cccc4n(C)c2=O)C(=O)c2ccccc2-3)cc1`: 99.9% (active); `CC(=O)c1cccc(-c2ccc(CN3C(CC(C)C)C(=O)N(Cc4cn(CC5CCCCC5)nn4)CCS3(=O)=O)cc2)c1` (stereo not drawn): 48.8%. Under `O=C1CC(c2ccccc2)C(=O)N2C(=O)CC(c3ccccc3)C(=O)N12` (stereo not drawn) stands -16.5%.

`O=C(Cc1ccc(S(=O)(=O)N2CCOCC2)s1)Nc1ccc(Br)c(C(F)(F)F)c1`: the inhibition was -43.4%. Under `COc1cc(NC(=O)c2ccc3c(c2)OCO3)ccc1NC(=O)c1cccs1` stands 58.8%; under `CC(=O)Oc1ccc(OC(C)=O)c2c1C1C=CC2CC1`, -21.7%; under `C=CCOC(=O)N1CCC2CC1c1cc(-c3ccc(OC)cc3)ccc12` (stereo not drawn), -4.14%. Under `CCCCCCC(=O)Nc1nc(C)c(-c2csc(Nc3cccc(OC)c3)n2)s1` stands 87.2% (active). Take `Cc1nc(NC(=O)CN(C)S(=O)(=O)c2ccc(Cl)cc2)sc1C`: the inhibition was 2.99%. Next, `O=C(N/N=C/c1cc([N+](=O)[O-])ccc1O)/C(=C\c1cccs1)NC(=O)c1ccccc1`: 113% (active); `NS(=O)(=O)c1cccc(NC(=O)CSc2nc3ccccc3n2-c2ccccc2)c1`: 23.7%.

With `O=C(NN=Cc1ccccc1)c1ccccc1`, the inhibition was -4.39%.

Take `COc1ccc2[nH]c3c(c2c1)CCN1C(=O)C(CC(=O)NCCc2ccccn2)C[C@H](C(=O)N2CCOCC2)[C@@]31C` (stereo partly drawn): the inhibition was -24.1%.

Regarding `Cc1cccc(NC(=O)c2cccc(S(=O)(=O)N3CCCC3)c2)n1`, the inhibition was 26.2%.

Consider `CCOc1ccc(NC(=O)CN(C)C(=O)Cc2sc(C)nc2-c2ccc(F)cc2)cc1OCC`, for which the inhibition is 73.5% (active). For the compound `CN(C(=O)COc1ccccc1)c1nnc(-c2ccncc2)s1`, the inhibition was 70.2% (active). With `CCC(C(=O)OCC(=O)Nc1c(Cl)cc(Cl)cc1Cl)c1ccccc1` (stereo not drawn), the inhibition is -13.8%. Under `CCc1ccc(C(=O)C(C)OC(=O)CN2C(=O)NC3(CCCC3)C2=O)cc1` (stereo not drawn) stands -13.5%. Next, `CCOc1cc(N2CCOCC2)c(OCC)cc1NC(=O)c1cc(C)nc2ccccc12`: 20.8%; `O=C(OCCOc1ccccc1F)c1cc(S(=O)(=O)N2CCOCC2)ccc1F`: 12.6%. As for `CNc1nc(=O)n(C2CCCO2)cc1C` (stereo not drawn), the inhibition is 0.704%. Next, `COc1ccc2c(c1)C(=O)CC(c1ccccc1)O2` (stereo not drawn): 17.3%; `COc1ccc(/C=C2/C(=O)N(c3ccccc3)N=C2C)c(OC)c1`: 30.7%; `O=C(Nc1ccc(C(=O)O)cc1)/C(=C/c1ccc([N+](=O)[O-])cc1)NC(=O)c1ccccc1`: -3.79%. Consider `Cc1cc(C(=O)NNC(=O)c2ccccc2O)c(C)o1`, for which the inhibition was 13.4%. For `COC(=O)C1=CN(C)C=C(C(=O)OC)C1c1ccc(Cl)cc1Cl`, the inhibition was -0.162%.
